# Laboratory results reported in ChEMBL document CHEMBL1961873, “Compounds: GSK PKIS; Assays: Nanosyn kinase panel” (2012).
# System: Serine/threonine-protein kinase B-raf (Homo sapiens), P15056 [V600E]
# Settings: at 0.1 µM
# Chain of Serine/threonine-protein kinase B-raf (Homo sapiens), P15056 [V600E] (P15056 whole entry V600E): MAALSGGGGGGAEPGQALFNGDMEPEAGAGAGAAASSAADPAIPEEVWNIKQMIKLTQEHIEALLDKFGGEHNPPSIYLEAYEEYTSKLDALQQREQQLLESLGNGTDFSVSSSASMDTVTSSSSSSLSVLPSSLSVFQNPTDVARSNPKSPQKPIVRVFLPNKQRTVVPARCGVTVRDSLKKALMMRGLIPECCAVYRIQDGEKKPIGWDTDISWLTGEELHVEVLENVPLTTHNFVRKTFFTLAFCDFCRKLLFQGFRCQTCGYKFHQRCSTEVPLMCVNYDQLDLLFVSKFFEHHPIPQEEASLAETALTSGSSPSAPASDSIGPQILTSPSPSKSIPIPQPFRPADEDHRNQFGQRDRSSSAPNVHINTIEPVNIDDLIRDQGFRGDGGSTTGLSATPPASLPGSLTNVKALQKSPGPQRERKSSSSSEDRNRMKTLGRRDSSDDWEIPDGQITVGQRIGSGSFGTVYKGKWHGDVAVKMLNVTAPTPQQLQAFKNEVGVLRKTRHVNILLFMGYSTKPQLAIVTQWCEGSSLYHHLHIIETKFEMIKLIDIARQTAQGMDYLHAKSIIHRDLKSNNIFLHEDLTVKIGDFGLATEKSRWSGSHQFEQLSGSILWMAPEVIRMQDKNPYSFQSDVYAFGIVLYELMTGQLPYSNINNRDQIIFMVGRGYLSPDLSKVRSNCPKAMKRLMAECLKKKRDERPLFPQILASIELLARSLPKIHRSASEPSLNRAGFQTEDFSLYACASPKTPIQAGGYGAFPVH
row,Compound,inhibition
1,Fc1ccc(-c2nn3ccccc3c2-c2ccncc2)cc1,2.64%
2,NS(=O)(=O)c1ccc(N/N=C2\C(=O)Nc3ccc4ncccc4c32)cc1,14.6%
3,CCc1nn2ncccc2c1-c1ccnc(NC2CC2)n1,3.84%
4,O=C(Nc1n[nH]c2cc(-c3ccc(F)cc3)ccc12)C1CC1,4.48%
5,CCCN1CCC(c2ccc(Nc3nc(Nc4cc(F)ccc4C(N)=O)c4cc[nH]c4n3)c(OC)c2)CC1,10.1%
6,CCCN(CCS(C)(=O)=O)Cc1ccc(-c2ccc3ncnc(Nc4ccc(OCc5cccc(F)c5)c(Cl)c4)c3c2)o1,3.15%
7,CC(C)COC(=O)c1ccc2c(c1)/C(=C/Nc1ccc(S(N)(=O)=O)cc1)C(=O)N2,1.68%
8,NS(=O)(=O)c1ccc(Nc2ncc(-c3ccccc3)o2)cc1,6.65%
9,Cc1ccc(O)cc1Nc1ccnc2cc(-c3ccccn3)ccc12,8.35%
10,COc1cc2ncn(-c3cc(OCc4ccccc4C(F)(F)F)c(C(=O)N(C)C)s3)c2cc1OC,-0.77%
11,COc1ccc(-c2nn3ncccc3c2-c2ccnc(Nc3ccc4c(c3)OCCO4)n2)cc1,1.25%
12,COc1cccc(-n2ncc3c(N/N=C/c4ccc(F)cc4)ncnc32)c1,5.77%
13,COc1cc(Nc2nccc(Nc3ccc4c(C)n[nH]c4c3)n2)cc(OC)c1OC,2.09%
14,COc1ccc(-c2cc3c(N)ncnc3o2)cc1,-0.23%
15,Nc1ncc(-c2cccc(S(N)(=O)=O)c2)c2scc(-c3ccc(F)c(Cl)c3)c12,5.84%
16,COC(=O)c1sc(-n2cnc3cc(OC)c(OC)cc32)cc1OCc1ccccc1C(F)(F)F,6.02%
17,Clc1ccc(-c2nn3ncccc3c2-c2ccnc(Nc3ccccc3)n2)cc1,2.08%

row,Compound,inhibition
1,CC(=O)NCc1cccc(C#Cc2cncnc2Nc2ccc(OCc3cccc(F)c3)c(Cl)c2)c1,3.3%
2,COc1cc2c(cc1Nc1nc(Nc3ccsc3C(N)=O)c3cc[nH]c3n1)N(C(=O)CN(C)C)CCC2(C)C,7.15%
3,Cc1cccc(Nc2ncc(-c3ccccc3)o2)c1,3.58%
4,CCn1c(-c2nonc2N)nc2cnc(Oc3cccc(NC(=O)c4ccc(N(C)C)cc4)c3)cc21,2.62%
5,COc1ccc(-c2oc3ncnc(N)c3c2-c2ccc(NC(=O)Nc3cc(C(F)(F)F)ccc3F)cc2)cc1,8.1%
6,COc1cc(/C=N/Nc2ncnc3[nH]ncc23)ccc1O,4.62%
7,Fc1cccc(COc2ccc(Nc3ncnc4sc(-c5ccco5)cc34)cc2Cl)c1,4.59%
8,CN1CCC(n2cnc(-c3ccc(F)cc3)c2-c2ccnc(Nc3ccccc3)n2)CC1,3.27%
9,CNC(=O)c1cccc(C#Cc2cncnc2Nc2ccc(OCc3cccc(F)c3)c(Cl)c2)c1,0.09%
10,CCOc1ccc2c(-c3ccnc(Nc4cccc(C(F)(F)F)c4)n3)cnn2n1,3.04%
11,CCN1CCC(CC(=O)Nc2n[nH]c3nnc(-c4cccc(F)c4F)cc23)CC1,2.74%
12,FC(F)(F)c1cccc(-c2nn3ncccc3c2-c2ccnc(Nc3ccc4c(c3)OCCO4)n2)c1,1.76%
13,CN(C)CCOc1ccc(-c2nc(-c3ccncc3)c(-c3ccc4c(c3)CC/C4=N\O)[nH]2)cc1,72.2%
14,Cc1cccc2c1NC(=O)/C2=N\Nc1ccc(S(N)(=O)=O)cc1,2.89%
15,COc1cccc(-c2c[nH]c3c(N/N=C/c4ccncc4)ncnc23)c1,3.98%
16,COc1ccc(-c2cc(-c3c[nH]nc3-c3ccccn3)ccn2)cc1,7.82%

# System: Serine/threonine-protein kinase B-raf (Homo sapiens), P15056 [V600E]
# Settings: at 1 µM
row,Compound,inhibition
1,Fc1ccc(-c2nn3ccccc3c2-c2ccncc2)cc1,4.72%
2,NS(=O)(=O)c1ccc(N/N=C2\C(=O)Nc3ccc4ncccc4c32)cc1,60.8%
3,CCc1nn2ncccc2c1-c1ccnc(NC2CC2)n1,3.79%
4,O=C(Nc1n[nH]c2cc(-c3ccc(F)cc3)ccc12)C1CC1,5.12%
5,CCCN1CCC(c2ccc(Nc3nc(Nc4cc(F)ccc4C(N)=O)c4cc[nH]c4n3)c(OC)c2)CC1,37.4%
6,CCCN(CCS(C)(=O)=O)Cc1ccc(-c2ccc3ncnc(Nc4ccc(OCc5cccc(F)c5)c(Cl)c4)c3c2)o1,3.85%
7,CC(C)COC(=O)c1ccc2c(c1)/C(=C/Nc1ccc(S(N)(=O)=O)cc1)C(=O)N2,34%
8,NS(=O)(=O)c1ccc(Nc2ncc(-c3ccccc3)o2)cc1,6.08%
9,Cc1ccc(O)cc1Nc1ccnc2cc(-c3ccccn3)ccc12,9.49%
10,COc1cc2ncn(-c3cc(OCc4ccccc4C(F)(F)F)c(C(=O)N(C)C)s3)c2cc1OC,2.51%
11,COc1ccc(-c2nn3ncccc3c2-c2ccnc(Nc3ccc4c(c3)OCCO4)n2)cc1,4.88%
12,COc1cccc(-n2ncc3c(N/N=C/c4ccc(F)cc4)ncnc32)c1,7.05%
13,COc1cc(Nc2nccc(Nc3ccc4c(C)n[nH]c4c3)n2)cc(OC)c1OC,7%
14,COc1ccc(-c2cc3c(N)ncnc3o2)cc1,1.67%
15,Nc1ncc(-c2cccc(S(N)(=O)=O)c2)c2scc(-c3ccc(F)c(Cl)c3)c12,10.1%
16,COC(=O)c1sc(-n2cnc3cc(OC)c(OC)cc32)cc1OCc1ccccc1C(F)(F)F,6.69%
17,Clc1ccc(-c2nn3ncccc3c2-c2ccnc(Nc3ccccc3)n2)cc1,5.6%

row,Compound,inhibition
1,CC(=O)NCc1cccc(C#Cc2cncnc2Nc2ccc(OCc3cccc(F)c3)c(Cl)c2)c1,0.73%
2,COc1cc2c(cc1Nc1nc(Nc3ccsc3C(N)=O)c3cc[nH]c3n1)N(C(=O)CN(C)C)CCC2(C)C,14%
3,Cc1cccc(Nc2ncc(-c3ccccc3)o2)c1,3.05%
4,CCn1c(-c2nonc2N)nc2cnc(Oc3cccc(NC(=O)c4ccc(N(C)C)cc4)c3)cc21,6.32%
5,COc1ccc(-c2oc3ncnc(N)c3c2-c2ccc(NC(=O)Nc3cc(C(F)(F)F)ccc3F)cc2)cc1,23.9%
6,COc1cc(/C=N/Nc2ncnc3[nH]ncc23)ccc1O,8.2%
7,Fc1cccc(COc2ccc(Nc3ncnc4sc(-c5ccco5)cc34)cc2Cl)c1,3.4%
8,CN1CCC(n2cnc(-c3ccc(F)cc3)c2-c2ccnc(Nc3ccccc3)n2)CC1,6.57%
9,CNC(=O)c1cccc(C#Cc2cncnc2Nc2ccc(OCc3cccc(F)c3)c(Cl)c2)c1,1.59%
10,CCOc1ccc2c(-c3ccnc(Nc4cccc(C(F)(F)F)c4)n3)cnn2n1,0.8%
11,CCN1CCC(CC(=O)Nc2n[nH]c3nnc(-c4cccc(F)c4F)cc23)CC1,1.57%
12,FC(F)(F)c1cccc(-c2nn3ncccc3c2-c2ccnc(Nc3ccc4c(c3)OCCO4)n2)c1,7.02%
13,CN(C)CCOc1ccc(-c2nc(-c3ccncc3)c(-c3ccc4c(c3)CC/C4=N\O)[nH]2)cc1,90.1%
14,Cc1cccc2c1NC(=O)/C2=N\Nc1ccc(S(N)(=O)=O)cc1,3.31%
15,COc1cccc(-c2c[nH]c3c(N/N=C/c4ccncc4)ncnc23)c1,11.2%
16,COc1ccc(-c2cc(-c3c[nH]nc3-c3ccccn3)ccn2)cc1,6.42%
